For 24 compounds, Potency, outcome and activity, negative = inhibition results are on record in PubChem BioAssay (NCATS).

Test [1] addresses Glutathione peroxidase 1 (Homo sapiens) (UniProt P07203). In words: Primary qHTS Assay for Inhibitors of Recombinant Selenoprotein Glutathione Peroxidase 1 (GPX1) (AID 1845191). Further: nearly all actives have a fitted effect of over 65% in size. On activity, negative = inhibition: on the % scale 0 is the no-effect control and ±100 the full control effect. In short, it runs like this: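 10 nM GPX1 + cpd, 30 min RT; start w/ 1 mM GSH, 0.5 mM cumene hydroperoxide, 0.5 mM NADPH, 100 nM GR, 0.01% BSA; buffer 50 mM Tris-HCl pH 7.5, 2 mM EDTA, 150 mM NaCl; Fl 340/450, 0 & 15 min.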
For orientation: In qHTS, concentration-response curves come from the screen itself.

Test [2] addresses Phospholipid hydroperoxide glutathione peroxidase GPX4 (Homo sapiens) (UniProt P36969). In words: Primary qHTS Assay for Inhibitors of Recombinant Selenoprotein Glutathione Peroxidase 4 (GPX4) (AID 1845192). Further: nearly all actives have a fitted effect of over 65% in size. Further: potency means the concentration at half of the fitted maximal effect. In a few lines:
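NADPH consumption, followed by fluorescence at 340/450 nm between 0 and 15 min, reports GPX4 activity via coupled glutathione reductase (100 nM). Enzyme 200 nM was pre-exposed to compound 30 min; 0.5 mM cumene hydroperoxide and 1 mM GSH served as substrates.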

Test [3] is described as follows: Primary fluorescence-based thiol-reactive (MSTI) qHTS assay for identification of artifact compounds. (AID 1845221).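 Further: series mostly up to about 54 µM; thiol-reactive compounds lower the probe fluorescence signal; nearly all actives have a fitted effect of over 65% in size.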 In short, it runs like this: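 In PBS pH 7.4 with 2% DMSO, each compound met 4 uM MSTI for one hour at ambient temperature, shielded from light, before fluorescence detection.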
In test [4] the test system is Nanoluciferase (engineered Oplophorus gracilirostris luciferase). As to the kind of experiment: Primary Nanoluciferase (NLuc) qHTS assay for identification of artifact compounds. (AID 1845222).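 Further: series mostly up to about 54 µM; 0% = DMSO and -100% = no enzyme.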 In a few lines: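 Compounds are pinned into diluted (1:55) conditioned medium of NLuc-expressing S16 cells and held 15 min at room temperature protected from light. Nano-Glo substrate follows, and luminescence is read 5 min later.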

The nature of test [5]: Primary redox qHTS assay for identification of artifact compounds. (AID 1845223). In a few lines:
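Amplex Red (25 uM) and HRP (250 mU/mL) in HBSS, with compounds for 15 min, then 250 uM DTT for 30 min, room temperature, dark. Fluorescence 525/598 nm read; normalized to DMSO and 10 uM DA3003; Hill fit.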

The nature of test [6]: Quantitative High-Throughput drug screen in 47 multiple myeloma cell lines against the NCATS MIPE library collection: FR4_PLB cell viability assay (AID 1918924; further: nearly all actives have a fitted effect of over 35% in size; further: potency means the concentration at half of the fitted maximal effect). In a few lines: (§1)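 Primary qHTS used for cherry-picking: cells at 500/well, library compounds for 48 h (37C, 5% CO2), luminescent ATP assay.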
Test [7] in a line: Quantitative High-Throughput drug screen in 47 multiple myeloma cell lines against the NCATS MIPE library collection: Delta47_JCRB cell viability assay (AID 1918925; further: nearly all actives have a fitted effect of over 45% in size; further: potency means the concentration at half of the fitted maximal effect). In short, it runs like this: (§2)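 Myeloma cells (500 per well) were exposed to MIPE 4.0 compounds by pin transfer and incubated 48 hours at 37C, 5% CO2. Viability was read as ATP by CellTiter-Glo luminescence, normalised to DMSO (100%) and media-only (0%) wells.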

Test [8] is described as follows: Quantitative High-Throughput drug screen in 47 multiple myeloma cell lines against the NCATS MIPE library collection: EJM_DSMZ cell viability assay (AID 1918926; further: nearly all actives have a fitted effect of over 30% in size; further: potency means the concentration at half of the fitted maximal effect). In short, it runs like this: as §2
The nature of test [9]: Quantitative High-Throughput drug screen in 47 multiple myeloma cell lines against the NCATS MIPE library collection: AMO1_DSMZ cell viability assay (AID 1918927; further: nearly all actives have a fitted effect of over 30% in size; further: potency means the concentration at half of the fitted maximal effect). In a few lines:
as §2

Test [10] can be described thus: Quantitative High-Throughput drug screen in 47 multiple myeloma cell lines against the NCATS MIPE library collection: ARP1_JJKsccF8 cell viability assay (AID 1918928; further: nearly all actives have a fitted effect of over 40% in size; further: potency means the concentration at half of the fitted maximal effect). In a few lines: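 Myeloma cells at 500 per well in 1536-well format treated with MIPE 4.0 library by pin transfer for 48 h at 37C, 5% CO2. Viability from ATP luminescence (CellTiter-Glo), normalized to DMSO (100%) and media-only (0%) wells.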

The nature of test [11]: Quantitative High-Throughput drug screen in 47 multiple myeloma cell lines against the NCATS MIPE library collection: ARD_JJKsccE7 cell viability assay (AID 1918929; further: potency means the concentration at half of the fitted maximal effect). In a few lines: as §2
Test [12] in a line: Quantitative High-Throughput drug screen in 47 multiple myeloma cell lines against the NCATS MIPE library collection: Karpas620_DSMZ cell viability assay (AID 1918959). Further: nearly all actives have a fitted effect of over 30% in size. Further: potency means the concentration at half of the fitted maximal effect. In short, it runs like this:
as §1

The target in test [13] is Metallo-beta-lactamase type 2 (Klebsiella pneumoniae) (UniProt C7C422). As to the kind of experiment: qHTS to identify inhibitors of the New Delhi Metallo-beta-lactamase (NDM): assay validation screen against the NCATS LOPAC Collection (AID 1794843).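 Further: nitrocefin turnover by NDM-1 measured as 485 nm absorbance at plateau; series mostly up to about 38 µM; on the % scale 0 is the no-effect control and ±100 the full control effect.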 In short, it runs like this: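 NDM-1 at 2 nM final in 50 mM HEPES pH 7.0, 1 uM ZnSO4, 0.01% Tween20, preincubated with LOPAC compounds pinned in DMSO; 50 uM nitrocefin (stock) added. Hydrolysis read as absorbance at 485 nm in the plateau phase.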

Test [14] addresses Luciferin 4-monooxygenase (Photinus pyralis) (UniProt P08659). As to the kind of experiment: Primary firefly luciferase (FLuc) qHTS assay for identification of artifact compounds. (AID 1845220). Further: nearly all actives have a fitted effect of over 60% in size. In a few lines:
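Cell-free, 1536-well qHTS. Buffer pH 7.6 with 0.01% Tween-20 and 0.05% BSA; 10 uM D-luciferin, 10 uM ATP; 10 nM P. pyralis luciferase; luminescence after 5 min.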

Molecules are shown by their SMILES. Records with an inconclusive call do not appear. A structure can be active in one record and inactive in another. Calls of active or inactive are those of the source. The call rests on the fitted dose curve; in most records, active means well fitted curve in the direction sought with a large enough effect; inconclusive means small, poorly fitted or top-dose-only effect, or another doubt; inactive means no such curve, though single readings can be large; an effect the other way counts as inactive or inconclusive.

Sequence of Phospholipid hydroperoxide glutathione peroxidase GPX4 (Homo sapiens) (P36969 whole entry, looked up): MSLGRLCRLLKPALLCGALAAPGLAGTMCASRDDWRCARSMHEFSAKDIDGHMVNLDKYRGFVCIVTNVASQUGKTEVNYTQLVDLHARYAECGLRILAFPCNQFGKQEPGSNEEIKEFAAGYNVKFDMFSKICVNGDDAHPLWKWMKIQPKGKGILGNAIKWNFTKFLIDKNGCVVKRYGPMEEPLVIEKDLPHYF
Sequence of Glutathione peroxidase 1 (Homo sapiens) (P07203 whole entry, looked up): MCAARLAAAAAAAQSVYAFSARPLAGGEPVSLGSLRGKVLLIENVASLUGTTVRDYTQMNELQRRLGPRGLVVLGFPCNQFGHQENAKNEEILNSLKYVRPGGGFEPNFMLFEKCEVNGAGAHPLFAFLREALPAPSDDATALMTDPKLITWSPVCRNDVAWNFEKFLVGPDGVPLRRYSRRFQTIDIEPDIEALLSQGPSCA
Sequence of Metallo-beta-lactamase type 2 (Klebsiella pneumoniae) (C7C422 whole entry, looked up): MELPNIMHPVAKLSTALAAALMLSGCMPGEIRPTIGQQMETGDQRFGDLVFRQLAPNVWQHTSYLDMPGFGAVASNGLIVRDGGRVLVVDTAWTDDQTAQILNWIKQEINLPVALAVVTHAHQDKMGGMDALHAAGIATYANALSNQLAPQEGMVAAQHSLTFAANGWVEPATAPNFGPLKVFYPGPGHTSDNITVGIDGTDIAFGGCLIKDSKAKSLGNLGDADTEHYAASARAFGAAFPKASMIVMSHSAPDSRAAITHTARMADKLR

As for `O=C(Nc1cccnc1)N1CCC(Cc2cccc(Oc3ccc(C(F)(F)F)cn3)c2)CC1`, the Potency result in [1], in [2] and in test [3] was “inactive” in each case. Moreover, the outcome in [4] and in test [5] was inactive. Moreover, the Potency is 16.6 µM (active) in [6]; 9.35 µM (active) in [7]; 18.7 µM (active) in test [8]; 9.35 µM (active) in test [9]; 18.7 µM (active) in test [10]; 11.8 µM (active) in test [11]. Besides, the Potency in [12] was 14.8 µM (active).

`CC(C[N+](C)(C)C)OC(N)=O` (centres undefined): in test [13], the compound was called inactive. Also, the Potency entry in test [1], in test [2], in [7], in test [8], in test [9] and in [11] was “inactive” each time. In addition, the Potency result in test [12] was “inactive”.

Consider `CCCc1nn(C)c2c(=O)[nH]c(-c3cc(S(=O)(=O)N4CCN(C)CC4)ccc3OCC)nc12`, for which the Potency result in test [1], in test [2], in test [14], in test [3], in test [8] and in test [9] was “inactive” each time. In addition, in test [11], the Potency entry is “inactive”. Moreover, the call in test [4] and in [5] was inactive.

Take `CCOc1ccn(-c2ccc(F)cc2)c(=O)c1C(=O)Nc1ccc(Oc2ccnc(N)c2Cl)c(F)c1`: the Potency result in test [1], in test [2] and in test [3] was “inactive” each time. For the same compound, the result in test [4] and in [5] was inactive. The Potency was 18.7 µM (active) in test [6], 18.7 µM (active) in [9], 14.8 µM (active) in test [10] and 18.7 µM (active) in test [11].

With `NC(=O)c1ccc(I)c([N+](=O)[O-])c1`, the Potency result in test [1], in test [2], in test [6], in test [8], in [10] and in test [11] was “inactive” each time. In test [7], the Potency is 18.7 µM (active).

Take `C[C@H](NC(=O)Cc1cc(F)cc(F)c1)C(=O)N[C@@H]1C(=O)N(C)c2ccccc2-c2ccccc21`: the Potency entry in test [1], in test [2], in test [3] and in test [12] was “inactive” throughout. Further, the compound was called inactive in [4] and in test [5]. In test [7], the Potency is 7.43 µM (active).

In the case of `CC1(C)CNc2cc(NC(=O)c3cccnc3NCc3ccncc3)ccc21`, the Potency entry in test [1], in [2], in test [7], in test [9], in test [11] and in [12] was “inactive” each time. Besides, the outcome in test [4] and in [5] was inactive. Also, the Potency in [8] was 2.64 µM (active).

In the case of `COc1ccc(CC2=NN3C([C@@H](CCc4ccccc4)[C@@H](C)O)=NC(C)C3C(=O)N2)cc1OC` (some centres undefined), the Potency result in test [1], in test [2], in test [6], in test [8], in [9] and in test [10] was “inactive” throughout. The Potency result in [12] was “inactive”.

As for `COc1ccc2c3n(c(=NC(=O)c4cccnc4)nc2c1OC)CCN3`, the activity, negative = inhibition in test [1] is 0.782% [at 4.49 µM] (inactive). Further, in test [2], the outcome is “inactive [at 4.52 µM]”. Besides, the Potency in [6] was 16.6 µM (active); in test [7], 2.09 µM (active); in [8], 7.43 µM (active); in test [9], 18.7 µM (active); in [10] it was 2.64 µM (active); in test [12], 7.43 µM (active).

For the compound `CNC(=O)c1ccc(C)c(-n2c(C)cc(OCc3ccc(F)cc3F)c(Br)c2=O)c1`, the Potency entry in [1], in test [2] and in [3] was “inactive” in each case. Moreover, the call in [4] and in test [5] was inactive. Also, the Potency in test [7] is 14.8 µM (active); in test [8] it was 20.9 µM (active); in [9], 16.6 µM (active).

As for `Cc1c(C)c2c(c(C)c1O)CCC(C)(COc1ccc(CC3SC(=O)NC3=O)cc1)O2` (centres undefined), the Potency entry in [1], in [2], in test [6], in test [8] and in test [10] was “inactive” each time.

As to `Clc1ccc(Nc2nnc(Cc3ccncc3)c3ccccc23)cc1`, the Potency entry in test [1], in test [2], in test [3], in [6] and in [9] was “inactive” in each case. Further, the outcome in [4] and in test [5] was inactive. Moreover, the Potency in test [8] was 18.7 µM (active); in [12], 1.66 µM (active).

In the case of `Cc1ccnc(NS(=O)(=O)c2ccc(NC(=O)Nc3ccc(S(=O)(=O)Nc4nccc(C)n4)cc3)cc2)n1`, the Potency result in [1], in test [2], in test [3] and in test [10] was “inactive” throughout. In test [5], the compound was called inactive. Besides, the Potency in test [9] was 14.8 µM (active); in test [11], 23.5 µM (active); in test [12], 16.6 µM (active).

As to `CCCS(=O)(=O)Nc1ccc(F)c(C(=O)c2c[nH]c3ncc(Cl)cc23)c1F`, the Potency result in [1], in [2], in [3] and in [8] was “inactive” each time. Further, the outcome in test [4] and in test [5] was inactive. Also, the Potency was 20.9 µM (active) in [9], 18.7 µM (active) in [11] and 20.9 µM (active) in [12].

As for `CCCCCCCc1ccc(CCc2cccc(O)c2C(=O)O)cc1`, the Potency result in test [1], in test [6], in [8], in test [9] and in test [12] was “inactive” each time. In addition, the Potency in test [2] is 20.2 µM (active).

Take `Cc1cc2c(F)c(Oc3ncnn4cc(OC[C@@H](C)O)c(C)c34)ccc2[nH]1`: the Potency entry in test [1], in test [2], in [6] and in test [12] was “inactive” each time. For the same compound, the Potency in test [7] is 16.6 µM (active); in test [9] it was 4.69 µM (active).

Regarding `NC(=O)C1CCCc2c1[nH]c1ccc(Cl)cc21` (centres undefined), the Potency entry in [1], in test [2], in [6], in test [8] and in [10] was “inactive” throughout. Besides, the Potency in [9] is 14.8 µM (active); in test [12], 18.7 µM (active).

Regarding `Cc1cc(Nc2nc(N[C@@H](C)c3ncc(F)cn3)ncc2Cl)n[nH]1`, the Potency result in test [1], in [2], in test [3] and in [7] was “inactive” in each case. Also, the outcome in test [4] and in test [5] was inactive. For the same compound, the Potency in [8] is 2.64 µM (active).

Take `Cc1cc2c(C(C)C)c(O)c(O)c(C=O)c2c(O)c1-c1c(C)cc2c(C(C)C)c(O)c(O)c(C=O)c2c1O`: the Potency entry in test [1] is “inactive”. Besides, the Potency is 10.1 µM (active) and inactive in test [2]; 10.5 µM (active) in [6]; 8.33 µM (active) in test [7]; 20.9 µM (active) in test [8]; 10.5 µM (active) in [10]; 8.33 µM (active) in test [12].

For `COc1cc(Nc2ncc3c(n2)-c2ccc(Cl)cc2C(c2c(F)cccc2OC)=NC3)ccc1C(=O)O`, the Potency result in test [1], in [2], in test [3], in [6] and in [8] was “inactive” in each case. Also, the result in test [4] and in test [5] was inactive.

For the compound `COCCNCCCn1c(C(=O)CF)c(-c2ccc(C)cc2)c2c(N)ncnc21`, the Potency entry in [1], in [2] and in test [7] was “inactive” throughout. Moreover, the Potency in [6] was 13.2 µM (active); in [8] it was 4.18 µM (active).

Turning to `O=c1[nH]c(-c2ccc(C(F)(F)F)cc2)nc2c1CSCC2`, the Potency entry in test [1], in test [2], in [3], in test [6], in [9] and in test [11] was “inactive” in each case. The Potency result in test [12] is “inactive”. The result in test [4] and in test [5] was inactive.

Regarding `CC1(C)Cc2c(-c3ccccc3)c(-c3ccc(Cl)cc3)c(CC(=O)O)n2C1`, the Potency entry in test [1], in test [2], in test [3] and in test [11] was “inactive” throughout. In addition, the call in [4] was inactive. Also, the Potency in test [10] was 23.5 µM (active); in [12], 6.62 µM (active).

With `CCCCNc1cc(C(=O)O)cc(S(N)(=O)=O)c1Oc1ccccc1`, the Potency result in [1], in test [2], in test [6], in [7], in test [8] and in [9] was “inactive” each time. For the same compound, the Potency entry in test [10] and in test [12] was “inactive” each time.
